Molecules are shown by their SMILES. Out of some 39,000 compounds screened, about 3,300 (8.5%) were called active. For the sample, actives were picked, then their nearest neighbours and some compounds at random.

We go through 64 compounds from the antibiotic and cytotoxicity screens of Wong et al. (2023).

This test deals with HepG2. In words: cytotoxicity call (relative viability < 0.9). The conditions noted are these: 10 µM.
Turning to `Cc1noc(C)c1NC(=O)Nc1ccc2c(c1)C(=O)N([C@@H](C)CO)C[C@@H](C)[C@H](CN(C)CC1CC1)OCCCC[C@H](C)O2`, the cytotoxicity call was “inactive”.
In the case of `O=C(C[C@H]1C[C@@H]2c3cc(NC(=O)Nc4ccc(C(F)(F)F)cc4)ccc3O[C@@H]2[C@H](CO)O1)NCc1ccc(Cl)cc1` it was “inactive”; in that of `C[C@H]1CN([C@@H](C)CO)S(=O)(=O)c2ccc(-c3ccc(F)cc3)cc2O[C@@H]1CN(C)S(C)(=O)=O`, “inactive”.
For `COc1ccc2c3c([nH]c2c1)[C@H](CO)N(Cc1ccccc1)C[C@]13CCN(CC1)C(=O)Nc1cccc(c1)F`, the cytotoxicity call was “inactive”.
In the case of `COCC(=O)N(C)C[C@H]1Oc2cc(C#CC(C)(C)O)ccc2S(=O)(=O)N([C@H](C)CO)C[C@@H]1C` it was “inactive”; in that of `COc1ccc(S(=O)(=O)N(C)C[C@@H]2Oc3cc(C#CC4CC4)ccc3S(=O)(=O)N([C@H](C)CO)C[C@@H]2C)cc1`, “inactive”.
Next, `COc1ccc2c3c([nH]c2c1)[C@H](CO)N(Cc1ccc(cc1)Cl)C[C@]13CCN(CC1)Cc1ccccc1`: “active”; `C[C@@H]1CCCCO[C@H](CN(C)CC2CC2)[C@H](C)CN([C@@H](C)CO)C(=O)c2cc(NC(=O)Nc3ccc(F)cc3)ccc2O1`: “inactive”; `N[C@H](CO)COCc1ccccc1`: “inactive”.
On to `C[C@@H]1CN([C@H](C)CO)C(=O)Cc2cc(NC(=O)Nc3ccc(F)cc3)ccc2O[C@H]1CN(C)CC1CCCCC1`, for which the cytotoxicity call was “active”.
As for `COC1=CC(=O)C(O)=CC1=CC=Cc1ccccc1`, the cytotoxicity call is “active”.
Regarding `COc1ccc(S(=O)(=O)Nc2ccc3c(c2)C(=O)N([C@@H](C)CO)C[C@H](C)[C@H](CN(C)Cc2ccc4c(c2)OCO4)OCCCC[C@H](C)O3)cc1`, the cytotoxicity call is “inactive”.
For `O=C(N[C@@H](c1ccc(-c2ccccc2)cc1)c1cnccn1)C1CCN(Cc2ccc(Oc3ccccc3)cc2)CC1`, the cytotoxicity call was “active”.
Consider `COc1ccc(S(=O)(=O)Nc2ccc3c(c2)C(=O)N([C@H](C)CO)C[C@H](C)[C@H](CN(C)Cc2ccc(C(F)(F)F)cc2)OCCCC[C@H](C)O3)cc1`, for which the cytotoxicity call was “inactive”.
Next, `COCC#Cc1ccc2c(c1)O[C@H](CN(C)C(=O)c1ccccc1F)[C@@H](C)CN([C@H](C)CO)S2(=O)=O`: “inactive”; `COc1ccc(S(=O)(=O)N(C)C[C@@H]2Oc3ccc(NC(=O)Cn4cnnn4)cc3CC(=O)N([C@H](C)CO)C[C@@H]2C)cc1`: “inactive”.
As to `COc1ccc2c3c(n(c2c1)C)[C@@H](CO)N(Cc1cc(cc(c1)OC)OC)C[C@]13CCN(CC1)S(=O)(=O)c1cn(cn1)C`, the cytotoxicity call is “inactive”.
Next, `C[C@@H]1CN([C@@H](C)CO)C(=O)c2cc(NC(=O)NC3CCCCC3)ccc2O[C@@H](C)CCCCO[C@H]1CN(C)Cc1ccc(C(F)(F)F)cc1`: “active”; `CCS(=O)(=O)N(C)C[C@H]1OCc2ccccc2-c2c(n(C)c3ccccc23)C(=O)N([C@H](C)CO)C[C@H]1C`: “inactive”.
Regarding `O=C(C[C@H]1C[C@H]2c3cc(NC(=O)c4ccc5c(c4)OCO5)ccc3O[C@H]2[C@@H](CO)O1)NCc1ccc(Oc2ccccc2)cc1`, the cytotoxicity call was “active”.
Consider `O=C(C[C@@H]1C[C@H]2c3cc(NC(=O)c4ccc5c(c4)OCO5)ccc3O[C@H]2[C@@H](CO)O1)NCc1ccccn1`, for which the cytotoxicity call was “inactive”.
In the case of `CN(C)c1ccc(NC(=O)CN)cc1` it was “active”.
In the case of `C[C@H]1CN([C@@H](C)CO)C(=O)Cc2cc(NC(=O)Cc3ccccc3)ccc2O[C@H]1CN(C)S(C)(=O)=O` it was “inactive”.
For the compound `C[C@@H]1CCCCO[C@H](CN(C)Cc2ccc(C(F)(F)F)cc2)[C@@H](C)CN([C@@H](C)CO)C(=O)c2cc(NC(=O)Cc3ccccc3)ccc2O1`, the cytotoxicity call is “inactive”.
Next, `CO[C@H]1CN(C)C(=O)c2ccc(NC(=O)C3CC3)cc2OC[C@H](C)N(C(=O)Cc2ccccn2)C[C@@H]1C`: “inactive”.
Turning to `COc1cccc(-c2ccc3c(c2)O[C@@H](CN(C)C(=O)C2CCOCC2)[C@H](C)CN([C@@H](C)CO)S3(=O)=O)c1`, the cytotoxicity call is “inactive”.
Next, `C[C@@H]1CN([C@@H](C)CO)C(=O)c2cc(NS(C)(=O)=O)ccc2O[C@@H]1CN(C)Cc1ccc(C(=O)O)cc1`: “inactive”.
Next, `C[C@H](CO)N1C[C@H](C)[C@@H](CN(C)Cc2ccc(-c3ccccc3)cc2)Oc2ccc(NC(=O)c3ccncc3)cc2CC1=O`: “inactive”; `CN(C)CCCNC(=O)C[C@@H]1C=C[C@H](NS(=O)(=O)c2ccccc2)[C@H](CO)O1`: “inactive”; `C[C@@H]1CCCCO[C@@H](CN(C)Cc2ccccc2)[C@H](C)CN([C@H](C)CO)C(=O)c2cc(NC(=O)Nc3ccc(C(F)(F)F)cc3)ccc2O1`: “active”.
Next, `Nc1nc(=O)c2[nH]c(=O)c(=O)[nH]c2[nH]1`: “inactive”; `C[C@@H]1CN([C@@H](C)CO)C(=O)Cc2cc(NS(=O)(=O)c3cn(C)cn3)ccc2O[C@H]1CN(C)C(=O)Nc1ccc(F)cc1`: “inactive”.
On to `C[C@H]1CN([C@@H](C)CO)C(=O)c2cc(NC(=O)Nc3ccccc3)ccc2O[C@H]1CN(C)Cc1ccc(Oc2ccccc2)cc1`, for which the cytotoxicity call was “inactive”.
Next, `C[C@@H]1CN([C@@H](C)CO)C(=O)c2cc(NC(=O)CCC(F)(F)F)ccc2O[C@@H](C)CCCCO[C@@H]1CN(C)S(=O)(=O)c1ccc(Cl)cc1`: “inactive”; `C[C@@H]1CN([C@H](C)CO)C(=O)Cc2cc(NC(=O)Nc3ccc(F)cc3)ccc2O[C@H]1CN(C)Cc1ccc(-c2ccccc2)cc1`: “active”; `COc1ccc(NC(=O)Nc2ccc3c(c2)C(=O)N([C@H](C)CO)C[C@@H](C)[C@@H](CN(C)Cc2ccccc2)OCCCC[C@@H](C)O3)cc1`: “inactive”.
For the compound `COc1ccc(NC(=O)O[C@H]2[C@@H]3OC(=O)[C@H](Cc4cccc(Br)c4)C/C=C/C[C@@H](Cc4cccc(Br)c4)C(=O)O[C@H]3[C@@H](OC)O[C@@H]2CO)cc1`, the cytotoxicity call was “inactive”.
In the case of `O=C(/C=C/c1ccc(O)c(O)c1)O[C@@H]1[C@H](O)C[C@@](O)(C(=O)O)C[C@H]1OC(=O)/C=C/c1ccc(O)c(O)c1` it was “inactive”; in that of `CO[C@@H]1CN(C)C(=O)c2cc(NC(=O)NC3CCCCC3)ccc2OC[C@H](C)N(CCc2ccccc2)C[C@@H]1C`, “inactive”.
In the case of `[O-][n+]1onc2c1CCc1c-2nn(-c2ccccc2)[n+]1[O-]`, the cytotoxicity call was “inactive”.
On to `Cc1ccc(S(=O)(=O)Nc2ccc3c(c2)C(=O)N([C@H](C)CO)C[C@H](C)[C@@H](CN(C)C(=O)NC2CCCCC2)OCCCC[C@H](C)O3)cc1`, for which the cytotoxicity call is “inactive”.
On to `CC[C@@H](Sc1n[nH]c(=O)[nH]c1=O)C(=O)O`, for which the cytotoxicity call is “inactive”.
In the case of `Cc1c(C(=O)Nc2ccc(Oc3ccnc4cc(OCC(C)(C)O)ccc34)c(F)c2)c(=O)n(-c2ccccc2)n1C` it was “inactive”.
In the case of `C[C@H]1CCCCO[C@@H](CN(C)CC2CCCCC2)[C@@H](C)CN([C@@H](C)CO)C(=O)c2cc(NC(=O)Cc3ccccc3)ccc2O1` it was “active”; in that of `O=C(N/N=C/[C@H](O)[C@@H](O)[C@@H](O)[C@H](O)C(=O)O)c1ccccc1O`, “active”; in that of `C[C@@H]1CN([C@@H](C)CO)C(=O)c2c(c3ccccc3n2C)-c2ccccc2CO[C@@H]1CN(C)Cc1ccc2c(c1)OCO2`, “inactive”.
Take `COc1ccc(NC(=O)Nc2ccc3c(c2)C(=O)N([C@@H](C)CO)C[C@@H](C)[C@@H](CN(C)Cc2ccc(C(F)(F)F)cc2)OCCCC[C@@H](C)O3)cc1`: the cytotoxicity call is “inactive”.
Next, `C[C@H]1CN([C@@H](C)CO)C(=O)Cc2cc(NC(=O)Nc3ccc(C(F)(F)F)cc3)ccc2O[C@@H]1CN(C)C(=O)NC1CCCCC1`: “inactive”.
`C[C@H](C(=O)O)N1CCCC1=O`: the cytotoxicity call is “inactive”.
In the case of `CC(C)NC(=O)N(C)C[C@H]1Oc2c(NC(=O)Nc3ccc4c(c3)OCO4)cccc2C(=O)N([C@H](C)CO)C[C@H]1C`, the cytotoxicity call is “inactive”.
Next, `COCC(=O)N1CC(=O)N2[C@H](CO)[C@@H](c3ccc(C#Cc4cccnc4)cc3)[C@H]2C1`: “inactive”.
As to `C[C@@H]1CN([C@@H](C)CO)C(=O)c2cc(NC(=O)CCCN(C)C)ccc2O[C@@H](C)CCCCO[C@H]1CN(C)Cc1ccc(C(F)(F)F)cc1`, the cytotoxicity call was “inactive”.
In the case of `C[C@H](CO)N1C[C@H](C)[C@H](CN(C)CC2CCCCC2)OCCCC[C@H](C)Oc2ccc(NC(=O)Nc3ccccc3)cc2C1=O` it was “active”; in that of `C[C@H](CO)N1C[C@H](C)[C@@H](CN(C)Cc2ccc(Cl)c(Cl)c2)Oc2ccc(NC(=O)Nc3ccc(F)cc3)cc2C1=O`, “inactive”; in that of `C[C@H]1CN([C@@H](C)CO)C(=O)Cc2cc(NS(=O)(=O)c3ccccc3)ccc2O[C@H]1CN(C)S(=O)(=O)c1ccc(F)cc1`, “inactive”.
Next, `O=C(C[C@@H]1CC[C@@H]2[C@H](COC[C@H](O)CN2S(=O)(=O)c2cccc(Cl)c2)O1)NCc1ccc2c(c1)OCO2`: “inactive”; `COc1ccc(C#Cc2ccc3c(c2)O[C@@H](CN(C)C(=O)CN2CCOCC2)[C@H](C)CN([C@H](C)CO)S3(=O)=O)cc1`: “inactive”; `Cc1ccc(S(=O)(=O)N(C)C[C@@H]2Oc3c(NC(=O)Nc4cccc5ccccc45)cccc3C(=O)N([C@@H](C)CO)C[C@H]2C)cc1`: “inactive”.
Next, `CO[C@H]1O[C@H](CO)[C@@H](OC(=O)Nc2ccccc2-c2ccccc2)[C@H](OC(=O)Nc2ccc3c(c2)OCO3)[C@@H]1OC(=O)Nc1ccc2c(c1)OCO2`: “inactive”; `CN1C(=O)c2cc(NC(=O)C3CCOCC3)ccc2OC[C@H]2O[C@H](CC(=O)NCCc3ccncc3)CC[C@@H]21`: “inactive”.
As for `C1CCC(C(C[C@H]2CCCCN2)C2CCCCC2)CC1`, the cytotoxicity call is “active”.
Turning to `COc1ccc(CN(C)C[C@H]2Oc3ccc(NC(=O)CCCCCC(=O)Nc4ccccc4N)cc3C(=O)N([C@H](C)CO)C[C@H]2C)cc1`, the cytotoxicity call was “inactive”.
Take `O=C(/C=C/c1ccccc1)C1CC1`: the cytotoxicity call was “inactive”.
In the case of `CC(C)NC(=O)N(C)C[C@H]1Oc2ccc(NC(=O)CCC(F)(F)F)cc2C(=O)N([C@H](C)CO)C[C@H]1C`, the cytotoxicity call is “inactive”.
